Source: PubChem (several laboratories)
Shown are actives, neighbours in structure and some others; about 3.8% of the full set was active somewhere.
MT1-MMP txn act: activates MT1-MMP transcription | activation factor at 10 µM | HT1080 MT1-MMP promoter luciferase reporter, luminescence, overnight; stronger effect = higher value | AID 750 | 0.16% of 86,000 active;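 active = activation factor of at least 2 for MT1-MMP transcription at 10 µM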
ERb SRC1 inh: blocks coactivator binding to human estrogen receptor beta | Q92731 | TR-FRET ER-beta LBD / SRC1-Cy5 peptide binding; receptor agonist-loaded with 1 µM estradiol | inhibition, % at 25.6 µM | 1.3% of 86,000 active;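 active = compounds whose percent inhibition of the receptor-coactivator binding signal exceeds about 50% in the single-dose screen, limit read from the data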;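 also: 0% = receptor plus peptide wells without compound and 100% = peptide-only wells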
Smad3 inh: Smad3 (human) transcription factor binding inhibition. P84022. TR-FRET Smad3/Dy647-FoxH1 peptide binding, europium anti-His. inhibition, % at 25 µM. 0.29% of 88,000 active. AID 630;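 active = compounds that reduce the energy-transfer binding signal between the protein and its labelled peptide by more than half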;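 also: 0% = Smad3 plus labelled peptide maximal FRET and 100% = peptide-only background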
Target sequence (P84022 whole entry, looked up): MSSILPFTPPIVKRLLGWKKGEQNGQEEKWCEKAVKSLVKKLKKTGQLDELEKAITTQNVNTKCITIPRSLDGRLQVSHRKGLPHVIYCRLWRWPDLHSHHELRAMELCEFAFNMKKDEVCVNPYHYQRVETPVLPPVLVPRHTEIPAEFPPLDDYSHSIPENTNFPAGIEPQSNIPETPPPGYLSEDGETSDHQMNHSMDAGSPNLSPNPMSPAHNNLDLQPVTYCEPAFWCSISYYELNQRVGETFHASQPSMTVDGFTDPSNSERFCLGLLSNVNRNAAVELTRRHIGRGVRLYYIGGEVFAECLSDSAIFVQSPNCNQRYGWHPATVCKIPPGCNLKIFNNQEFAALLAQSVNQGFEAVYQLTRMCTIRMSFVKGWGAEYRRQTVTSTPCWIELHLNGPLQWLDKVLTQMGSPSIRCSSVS
ERa SRC1 inh: ER-alpha (human) coactivator binding inhibition | 1.7% of 86,000 active | TR-FRET ER-alpha LBD / SRC-1 peptide, estradiol-bound | inhibition, % at 25.6 µM | AID 629 | P03372; in the data active = inhibition above about 50%;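 also: 0% = receptor plus peptide control and 100% = peptide only without receptor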
Candida biofilm: kills Candida albicans biofilms; C. albicans biofilm + clotrimazole, Alamar Blue; inhibition, % at 6 µM; 0.14% of 85,000 active; AID 834;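 active = inhibition above 20%; inactive = inhibition below 20%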;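 also: preformed 24 hr biofilms exposed to compound for 48 hr; 0% = biofilm without compound and 100% = blank killed by clotrimazole plus chlorhexidine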
ERa SRC1 pot: ER-alpha (human) coactivator binding potentiation; P03372; 1.3% of 86,000 active; AID 639; coactivator binding (% of control), % at 25.6 µM; TR-FRET ERalpha-LBD/SRC-Cy5 coactivator binding, 2 h; 100 = basal binding, no effect; in the data active = activity above about 200%;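 also: binding measured in presence of low estradiol as agonist stimulus; 0% = peptide alone without receptor and 100% = receptor with peptide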
Starred values were filed as active, the others as inactive; · = no result shown; [ ] = remark or other dose.

SMILES	MT1-MMP txn act	ERb SRC1 inh	Smad3 inh	ERa SRC1 inh	Candida biofilm	ERa SRC1 pot
COc1ccc(Cn2c(C)c(C)c(C#N)c2NC(=O)Nc2cccc(C)c2)cc1	1.1	50*	4	70*[fluorescence artefact?]	7	76
O=C(CCCN1C(=O)c2cccc3cccc(c23)C1=O)N1CCc2ccccc2C1	1	-10	34	3	6	70
CCOC(=O)C1=C(C)NC(=O)NC1c1ccco1 (configuration not stated)	1.3	66*	8	48	4	61
COc1cccc(N2CCN(c3ncccn3)CC2)c1	1.7	-2	-10	-2	2	338*[fluorescence artefact?]
O=C(Nc1ccc(N2CCOCC2)cc1)c1ccc2nc(-c3ccco3)c(-c3ccco3)nc2c1	1.2	50*[fluorescence artefact?]	15	80*[fluorescence artefact?]	-2	42
COc1cc2[nH]c(=S)n(N(C(C)=O)C(C)=O)c(=O)c2cc1OC	1	-78	13	-67	4	201*[fluorescence artefact?]
CCCCc1ccc(-c2ccc(Br)cc2)nc1	2*	-13	9	-14	4	84
C[C@H](Br)C(=O)c1ccc2cc(Br)c3ccccc3c2c1	·	·	-18	·	·	·
C[C@H](Oc1ccc(Oc2cnc3ccc(Cl)cc3n2)cc1)C(=O)O	·	·	4	·	·	·
COc1ccc(C2C=C(c3ccc(Cl)cc3)Nc3nc(NC(C)=O)nn32)cc1 (configuration not stated)	1.1	22	4	70*	1	172
COC(=O)Nc1sccc1C(=O)Nc1sccc1C(=O)OC	1.1	6	6	12	-1	201*
O=c1[nH]c2ccc(Cl)cc2c(=O)n1Cc1ccco1	0.9	-10	2	-2	3	118
NC(=O)COc1cccc2cccnc12	1.1	7	7	-4	-2	106
CCCOc1ccc(N)cc1N	1.1	99*[fluorescence artefact?]	9	99*[fluorescence artefact?]	·	-3
O=C(O)c1oc(C(=O)O)c(C(=O)O)c1C(=O)O	·	·	3	·	·	·
CCC1CCCCN1CCNC(=O)CCS(=O)(=O)c1ccc(Br)cc1 (configuration not stated)	1.2	-3	2	5	6	103
CC1=C(C)[N+](=O)C2(O)CCCCC2(C)N1[O-] (configuration not stated)	0.9	-3	-10	-8	-1	109
CCCOc1ccccc1NC(=O)c1c(-c2ccccc2)noc1C	1.2	-3	0	-1	30*	96
CN(C)CCn1c(=O)n(Cc2ccco2)c(=O)c2c3c(sc21)CCCCC3	1.1	-8	18	2	6	105
COC(=O)c1ccc(C(NC(=O)OCc2ccccc2)/C(C)=C/[C@@H](C)C(=O)NCCc2c[nH]c3ccc(OC)cc23)cc1 (some centres not stated)	1.1	·	·	·	·	·
Cc1ccc(S(=O)(=O)N2CCN(c3ccc(S(=O)(=O)N4CCOCC4)cn3)CC2)cc1	·	31	3	-15	3	346*[fluorescence artefact?]
COc1cccc(-c2nnn(CC(=O)Nc3ccc(C)cc3C)n2)c1OC	1	31	4	27	5	283*[fluorescence artefact?]
CN(C)CCN(c1ccccn1)c1ccccn1	·	·	17	·	·	·
CC12CCCCC1(O)[N+](=O)C1=C(CCCC1)N2[O-] (configuration not stated)	1	66*	5	39	-3	68
CN(CC(=O)NCCN1CCN(Cc2ccccc2)CC1)S(=O)(=O)c1cccc2nsnc12	1.4	5	5	4	-1	764*[fluorescence artefact?]
SMILES	MT1-MMP txn act	ERb SRC1 inh	Smad3 inh	ERa SRC1 inh	Candida biofilm	ERa SRC1 pot
Cc1noc(C)c1COC(=O)c1cc2c(C)nn(-c3ccc(F)cc3)c2s1	1.1	59*[fluorescence artefact?]	9	74*[fluorescence artefact?]	5	150
Cc1cc2nc(C)n(CCCNC(=O)Nc3cccc4ccccc34)c2cc1C	1	33	2	51*[fluorescence artefact?]	2	96
Cn1c(=O)c2c(nc(SCC(=O)N(C3CCCCC3)C3CCCCC3)n2C)n(C)c1=O	1.2	0	9	-4	5	155
CN(C)CCN1C(=O)CC[C@@]2(C)C1=CC[C@H]1[C@H]2CC[C@@]2(C)[C@H]1CC[C@]2(C)O	·	·	-12	·	·	·
CCOC(=O)C1=C(C)N(CCC(=O)O)C(=O)NC1c1ccccc1Cl (configuration not stated)	1.1	·	·	·	·	·
COC(=O)c1cc(=O)n(CCc2ccc(OC)cc2)c(=Nc2ccc(F)c(Cl)c2)s1	·	8	-2	5	9	114
